Screens: PubChem BioAssay, National Center for Advancing Translational Sciences (NCATS)
Hits are enriched below; roughly 9.3% of the tested compounds scored in any of these assays.
Rab9 prom act = qHTS Assay for Rab9 Promoter Activators; Potency, µM (series often up to 9.22 µM), inactives show at the highest dose activation, negative = inhibition, most hits filed as activators; 2.8% of 320,000 active; Huh7 Rab9 promoter-luciferase reporter, luminescence, 24 h; note: % of control where 0% means no effect; nearly all actives have a fitted effect of over 60% in size
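Steps: seed 1500 Huh7 Rab9-luc cells per well, rest 2 h at 37 °C; add compound in DMSO; incubate 24 h; add luciferase reagent, 10 min ambient; read luminescence.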
ELG1 DNA repair = qHTS screen for small molecules that inhibit ELG1-dependent DNA repair in human embryonic kidney (HEK293T) cells expressing luciferase-tagged ELG1. Potency, µM (titrated, usually from 46.1 µM), without a hit: at the highest dose activity change, negative = inhibition, most hits filed as inhibitors. AID 504467, 2011. 2.3% of 330,000 active. HEK293T ELG1-luciferase reporter, luminescence, 16 h; DNA damage induced by 5-fluorouridine; note: % is set by controls: 0 for no effect and ±100 for the full control effect; nearly all actives have a fitted effect of over 55% in size
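Overnight (16 hr) co-exposure of 2,000 cells/well to 5-fluorouridine and compound at 37 °C preceded detection. Luciferase was quantified via ONE-Glo luminescence; loss of signal denotes inhibition.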
NPC1 prom act = qHTS Assay for NPC1 Promoter Activators | Potency, µM (doses to about 9.22 µM), without a hit: at the highest dose activation, actives largely listed as activators | 2.4% of 320,000 active | Huh7 NPC1 promoter luciferase reporter, 24 h; note: % of control where 0% means no effect; nearly all actives have a fitted effect of over 60% in size
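Quantitative HTS used a cell-based reporter: Huh7 cells stably bearing the NPC1 promoter upstream of luciferase were treated with compounds for 24 h, and promoter activation was read as luminescence.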
ELG1 genotox = qHTS screen for small molecules that induce genotoxicity in human embryonic kidney (HEK293T) cells expressing luciferase-tagged ELG1; HEK293T ELG1-luciferase reporter, luminescence, 16 h; 1.3% of 330,000 active; Potency, µM (doses to about 46 µM), for inactives: at the highest dose activity change, positive = activation, usual class: activators; note: % of control where 0% means no effect; nearly all actives have a fitted effect of over 60% in size
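Quantitative HTS format in 1536-well plates. HEK293T ELG1-luciferase reporter cells receive test compound and are incubated 16 hr at 37 °C, 5% CO2; ONE-Glo added, 30 min room temperature, then luminescence read.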
SMN2 splice enh = qHTS Assay for Enhancers of SMN2 Splice Variant Expression | HEK293 SMN2-luciferase splicing reporter, luminescence, 30-36 h | Potency, µM (titrated, usually from 46.1 µM), for the others: top-dose activity change, positive = activation, actives largely listed as activators | 2.8% of 210,000 active | AID 1458, 2008; note: % of control where 0% means no effect; nearly all actives have a fitted effect of over 55% in size
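HEK293 cells carry an SMN2 minigene-luciferase reporter in which exon 7 inclusion puts luciferase in frame. Cells were seeded at 2000 cells/well, attached for 10-12 hours, then exposed to compounds for 30-36 hours at 37C before ONE-Glo luminescence.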
FLuc modulator = qHTS profiling assay for firefly luciferase inhibitor/activator using purifed enzyme and Km concentrations of substrates (counterscreen for miR-21 project); purified FLuc, Km substrates, luminescence inhibition; Potency, µM (doses to about 57.5 µM), for the others: top-dose activity change, negative = inhibition, hits mostly inhibitors; 6.9% of 360,000 active;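 note: plate controls were vehicle for no effect and reference inhibitor for full effect; nearly all actives have a fitted effect of over 55% in size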
Target sequence (P08659 whole entry, looked up): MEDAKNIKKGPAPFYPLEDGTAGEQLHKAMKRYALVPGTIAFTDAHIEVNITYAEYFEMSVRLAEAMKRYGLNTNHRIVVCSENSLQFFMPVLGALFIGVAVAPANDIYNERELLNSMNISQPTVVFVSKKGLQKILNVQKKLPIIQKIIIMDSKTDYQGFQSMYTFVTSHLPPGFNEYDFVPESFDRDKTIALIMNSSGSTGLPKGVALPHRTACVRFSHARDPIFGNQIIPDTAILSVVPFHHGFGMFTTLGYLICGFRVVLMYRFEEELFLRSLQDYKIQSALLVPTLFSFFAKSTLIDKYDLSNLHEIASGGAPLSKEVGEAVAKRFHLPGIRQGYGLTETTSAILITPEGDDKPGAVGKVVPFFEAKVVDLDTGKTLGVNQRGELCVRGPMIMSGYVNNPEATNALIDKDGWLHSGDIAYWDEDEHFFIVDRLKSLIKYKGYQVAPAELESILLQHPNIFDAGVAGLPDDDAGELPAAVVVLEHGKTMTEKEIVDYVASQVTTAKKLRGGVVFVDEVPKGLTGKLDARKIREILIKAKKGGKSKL
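Biochemical qHTS of compounds, final roughly 60 µM downward over six points, against 10 nM purified firefly luciferase using Km concentrations of substrates (10 uM D-luciferin, 10 uM ATP) in Tris acetate pH 7.5 buffer; luminescence output.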
Starred values were filed as active, the others as inactive; ? = inconclusive; . = no result shown. Calls come from the whole dose curve; as a rule, active = well fitted curve in the direction sought with a large enough effect; inconclusive = small, poorly fitted or top-dose-only effect, or another doubt; inactive = no such curve, though single readings can be large; an effect the other way counts as inactive or inconclusive. Potency is the fitted concentration of half-maximal effect.

SMILES	Rab9 prom act	ELG1 DNA repair	NPC1 prom act	ELG1 genotox	SMN2 splice enh	FLuc modulator
CCc1ccccc1OCC(=O)Nc1cccc(S(=O)(=O)NC2=NCCC2)c1	1%	3%	2%	1%	.	19µM*
O=C(CCC(=O)Nc1ccc(F)cc1)N/N=C/c1ccccc1O	11%	10%	-5%	14%	12%	?
Cc1c(NC(=O)COC(=O)/C=C/c2cccc(Br)c2)c(=O)n(-c2ccccc2)n1C	-10%	5%	1%	3%	.	.
Cc1c(C(=O)N2CCC(Cc3ccccc3)CC2)cccc1[N+](=O)[O-]	2%	-1%	-8%	0%	.	1%
CC(C(=O)O/N=C(\N)c1cccnc1)c1ccc([N+](=O)[O-])cc1 (stereo unspecified)	-33%	-13%	0%	-2%	18%	6%
O=C(/C=C/c1ccc(Cl)cc1)NC(=S)Nc1ccccc1C(=O)O	-1%	-3%	-3%	0%	.	?
COc1ccccc1/C=N\N=C(\N)c1ccccn1	2.2µM*	?	?	?	16µM*	6.7µM*
CCCCn1cc(S(=O)(=O)c2cc(C)ccc2C)c(=O)c2cc(F)c(N3CCC(C)CC3)cc21	.	.	.	.	.	-3%
COc1ccc(N=Cc2c(O)ccc3ccccc23)cc1	-3%	5%	-2%	-10%	.	13µM*
Cc1cccc(NC(=O)NCC2CC2)c1	11%	?	5%	7%	.	-14%
NNc1nc2sc3c(c2c(=O)n1Cc1ccccc1)CCC3	17%	23%	-4%	6%	.	6.7µM*
Cc1ccc(NC(=S)Nc2ccc(C(C)C)cc2)cc1S(=O)(=O)N1CCCCCC1	-12%	12µM*	-10%	0%	-57%	-11%
CC1CN(c2cc(-c3ccccc3)c3ccccc3n2)CC(C)O1 (stereo unspecified)	-4%	-6%	1%	-4%	-29%	4%
CCOC(=O)Cc1csc(NC(=O)c2ccc(Br)cc2)n1	0%	-19%	1%	-3%	.	21µM*
COc1ccc(OCC(=O)N/N=C2\CCc3ccccc32)cc1	7%	?	2%	?	-5%	19µM*
O=C(CSc1ccc2nnc(-c3ccc(F)cc3)n2n1)N1CCCc2ccccc21	-7%	18µM*	-1%	-8%	6%	-1%
c1ccc(COc2ccc(OCCCN3CCCC3)cc2)cc1	0.63µM*	?	1µM*	?	6.3µM*	3.4µM*
C=CCn1c(SCC(=O)Nc2cc(C)on2)nc2sc3c(c2c1=O)CCCC3	-1%	-2%	-1%	-1%	13µM*	-1%
Cc1occc1C(=O)N1CCN(c2ccc([N+](=O)[O-])cc2)CC1	9%	19%	-1%	-9%	.	2%
CN(CC(=O)Nc1ccccc1C(=O)NC1CC1)Cc1ccc(Cl)cc1	-6%	-6%	-2%	0%	.	5%
CCCC#Cc1ccc2c(c1)COc1c3ccccc3nn1-2	0.56µM*	?	0.89µM*	?	.	1.5µM*
Cc1ccc(-c2nn(-c3ccc(F)cc3)cc2C(=O)N2CCN(C3CCS(=O)(=O)C3)CC2)cc1 (stereo unspecified)	3%	18%	-1%	0%	.	?
O=C1C=CC(=C(c2ccc(O)cc2)c2ccc(O)cc2)C=C1	-39%	13µM*	-35%	-10%	-76%	.
COCCNC(=O)c1cnn2c1NC(c1ccco1)CC2C(F)(F)F (stereo unspecified)	0%	1%	-5%	2%	11%	-1%
CCOc1cc(/C=C2\C(=O)N(CCc3ccc(OC)c(OC)c3)C(C)=C2C(=O)OC)ccc1O	-2%	1.6µM*	-1%	-1%	-14%	-5%
